Records with an inconclusive call do not appear. Entries that show only a call come without a potency. Active and inactive are the calls of the source. The call rests on the fitted dose curve; in most records, active means well fitted curve in the direction sought with a large enough effect in the repeat runs; inconclusive means weak or mixed curves; inactive means no such curve, though single readings can be large; an effect the other way counts as inactive or inconclusive.
Further: nearly all actives have a fitted effect of over 50% in size.

Chain of Voltage-gated inwardly rectifying potassium channel KCNH2 (Homo sapiens) (Q12809 whole entry, looked up): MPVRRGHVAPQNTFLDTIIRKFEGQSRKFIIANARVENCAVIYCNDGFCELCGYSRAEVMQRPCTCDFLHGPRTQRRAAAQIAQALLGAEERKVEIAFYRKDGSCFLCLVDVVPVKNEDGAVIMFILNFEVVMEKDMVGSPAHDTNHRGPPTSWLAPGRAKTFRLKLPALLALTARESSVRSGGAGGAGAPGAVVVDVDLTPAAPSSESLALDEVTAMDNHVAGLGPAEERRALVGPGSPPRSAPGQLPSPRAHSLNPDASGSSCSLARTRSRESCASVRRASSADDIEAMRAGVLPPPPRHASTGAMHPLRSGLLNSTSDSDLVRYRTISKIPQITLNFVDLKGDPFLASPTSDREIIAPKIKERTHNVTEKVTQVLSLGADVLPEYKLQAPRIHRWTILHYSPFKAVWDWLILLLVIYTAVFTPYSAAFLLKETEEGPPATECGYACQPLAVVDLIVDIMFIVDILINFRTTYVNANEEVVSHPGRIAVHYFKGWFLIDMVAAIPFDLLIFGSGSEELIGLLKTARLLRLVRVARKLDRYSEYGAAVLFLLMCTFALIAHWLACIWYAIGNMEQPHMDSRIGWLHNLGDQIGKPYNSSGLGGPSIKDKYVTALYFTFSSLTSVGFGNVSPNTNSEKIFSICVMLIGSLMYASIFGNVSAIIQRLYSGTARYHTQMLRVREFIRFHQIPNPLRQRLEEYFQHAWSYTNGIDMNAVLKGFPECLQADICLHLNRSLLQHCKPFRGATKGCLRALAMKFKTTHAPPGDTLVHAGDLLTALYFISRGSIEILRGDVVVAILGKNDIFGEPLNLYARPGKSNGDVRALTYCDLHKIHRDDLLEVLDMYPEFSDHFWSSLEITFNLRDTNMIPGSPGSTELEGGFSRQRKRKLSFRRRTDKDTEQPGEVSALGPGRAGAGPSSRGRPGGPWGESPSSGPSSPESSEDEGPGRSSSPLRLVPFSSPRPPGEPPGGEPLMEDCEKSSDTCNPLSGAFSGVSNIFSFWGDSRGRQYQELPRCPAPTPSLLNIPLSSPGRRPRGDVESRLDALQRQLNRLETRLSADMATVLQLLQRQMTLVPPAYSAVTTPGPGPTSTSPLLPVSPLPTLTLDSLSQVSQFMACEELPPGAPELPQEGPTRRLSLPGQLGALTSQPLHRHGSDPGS

The target in one assay is Voltage-gated inwardly rectifying potassium channel KCNH2 (Homo sapiens) (UniProt Q12809). The assay is described as follows: Human Ether-a-go-go-Related Gene (hERG) channel small molecule antagonists: fluorescence cell-based qHTS assay (AID 1671200).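 Further: hERG-expressing U2OS cells given a thallium stimulus after FluxOR II dye loading.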 To be noted: hERG-U2OS cells, FluxOR thallium flux fluorescence; series mostly up to 76.8 µM. In short, it runs like this:
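Channel function was assessed by thallium flux. Cells seeded the previous day and kept at 37 C took up FluxOR II dye over 1 h in the dark at room temperature, then sat another 10 min before stimulation.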
In the case of `CCOC(=O)C(C)(C)Oc1ccc(Cl)cc1`, the Potency entry was “inactive”.
As to `COc1cc(O)c(C(=O)c2ccccc2)cc1S(=O)(=O)O`, the Potency entry is “inactive”.
On the same count and under the same terms, to `CC(=O)/C=C/C1=C(C)CCCC1(C)C` belongs “inactive”; to `CC(C)=CCC/C(C)=C/CO`, “inactive”.
Still for that read-out and setting: to `CC(=O)c1ccc(S(=O)(=O)NC(=O)NC2CCCCC2)cc1` belongs “inactive”.
For `CCOCCO`, the Potency result was “inactive”.
Still for that read-out and setting: to `CC1(C)O[C@@H]2[C@@H](CO[C@@]3(COS(N)(=O)=O)OC(C)(C)O[C@@H]23)O1` belongs “inactive”; to `NC(=O)c1ccc([N+](=O)[O-])cc1Cl`, “inactive”; to `CC(C)Cc1ccc(C(C)C(=O)O)cc1` (stereo not given), “inactive”.
As to `CC(C)(C)NCC(O)c1ccc(O)c(CO)c1` (stereo not given), the Potency entry is “inactive”.
`COCCOCCOC`: the Potency result was “inactive”.
`Cc1cccc2ccccc12`: the Potency result was “inactive”.
With `COc1ccc(O)cc1`, the Potency result was “inactive”.
For the compound `C[C@]12C[C@H](O)[C@H]3[C@@H](CCC4=CC(=O)CC[C@@]43C)[C@@H]1CC[C@@H]2C(=O)CO`, the Potency result is “inactive”.
Same read-out and setting: to `COC(=O)c1ccc(C=O)cc1` belongs “inactive”.
Regarding `CCCCOC(=O)CCCCCCCCC(=O)OCCCC`, the Potency entry was “inactive”.
With `C[C@]12CC[C@@H]3c4ccc(O)cc4CC[C@H]3[C@@H]1CCC2=O`, the Potency entry is “inactive”.
Consider `C=C(C)OC(C)=O`, for which the Potency result is “inactive”.
As to `CN/C(=C\[N+](=O)[O-])NCCSCc1ccc(CN(C)C)o1`, the Potency entry is “inactive”.
`CN(C)C=O`: the Potency result is “inactive”.
As to `C#C[C@]1(O)CC[C@H]2[C@@H]3CCC4=CC(=O)CC[C@@H]4[C@H]3CC[C@@]21CC`, the Potency result is “inactive”.
As to `C[C@]12C=CC(=O)C=C1CC[C@@H]1[C@@H]2C(=O)C[C@@]2(C)[C@H]1CC[C@]2(O)C(=O)CO`, the Potency result was “inactive”.
Turning to `NC(=O)OCC(COC(N)=O)c1ccccc1`, the Potency result was “inactive”.
Take `NC(=O)NO`: the Potency result is “inactive”.
On to `Cc1cccc(C)c1O`, for which the Potency result was “inactive”.
In the case of `Cn1cnc2c1c(=O)[nH]c(=O)n2C`, the Potency result is “inactive”.
Same read-out and setting: to `CC(C)(C)CC(C)(C)c1ccc(O)c(-n2nc3ccccc3n2)c1` belongs “inactive”; to `O=C(O)CN(CC(=O)O)CC(=O)O`, “inactive”.
On the same count and under the same terms, then `CCn1cc(C(=O)O)c(=O)c2ccc(C)nc21`, with “inactive”; and `CCc1cc(C(N)=S)ccn1`, with “inactive”.

In a further assay the target is Cytochrome P450 3A4 (Homo sapiens) (UniProt P08684). The assay is described as follows: Cytochrome P450 Family 3 Subfamily A Member 4 (CYP3A4) small molecule antagonists: luciferase reporter qHTS assay (AID 1671201). Further: potency means the concentration at half of the fitted maximal effect. Particulars: P450-Glo CYP3A4 enzyme, luciferin luminescence, 1 h; series mostly up to 115 µM. In short, it runs like this: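 Compounds in DMSO were pin-transferred onto CYP3A4 enzyme-substrate mix and held 10 min at room temperature. NADPH regenerating solution started the reaction for 1 h; luciferin detection reagent stopped it, and luminescence was read after 20 min.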
Chain of Cytochrome P450 3A4 (Homo sapiens) (P08684 whole entry, looked up): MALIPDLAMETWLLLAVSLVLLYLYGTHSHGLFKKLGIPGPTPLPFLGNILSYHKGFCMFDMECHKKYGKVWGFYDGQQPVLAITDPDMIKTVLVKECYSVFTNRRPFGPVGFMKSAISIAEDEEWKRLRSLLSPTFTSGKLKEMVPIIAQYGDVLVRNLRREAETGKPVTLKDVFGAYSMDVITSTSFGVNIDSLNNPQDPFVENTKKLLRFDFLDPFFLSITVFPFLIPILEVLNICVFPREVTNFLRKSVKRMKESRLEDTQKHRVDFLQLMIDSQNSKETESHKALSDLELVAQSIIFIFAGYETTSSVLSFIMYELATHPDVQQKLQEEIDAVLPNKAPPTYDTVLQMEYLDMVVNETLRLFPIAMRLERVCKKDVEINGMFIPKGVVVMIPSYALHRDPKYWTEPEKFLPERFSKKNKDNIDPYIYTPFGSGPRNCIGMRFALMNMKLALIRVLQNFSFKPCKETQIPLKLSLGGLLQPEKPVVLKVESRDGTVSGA
For the compound `CC(=O)/C=C/C1=C(C)CCCC1(C)C`, the Potency is 35.6 µM (active).
In the case of `CC(=O)c1ccc(S(=O)(=O)NC(=O)NC2CCCCC2)cc1`, the Potency result is “inactive”.
The same measure, in the same setting: to `CCOCCO` belongs “inactive”.
For the compound `CC1(C)O[C@@H]2[C@@H](CO[C@@]3(COS(N)(=O)=O)OC(C)(C)O[C@@H]23)O1`, the Potency entry is “inactive”.
As to `CC(C)Cc1ccc(C(C)C(=O)O)cc1` (stereo not given), the Potency result was “inactive”.
Take `CC(C)(C)NCC(O)c1ccc(O)c(CO)c1` (stereo not given): the Potency entry is “inactive”.
Still for that read-out and setting: then `COCCOCCOC`, with “inactive”.
On to `Cc1cccc2ccccc12`, for which the Potency entry was “inactive”.
On to `COC(=O)c1ccc(C=O)cc1`, for which the Potency entry is “inactive”.
In the case of `CCCCOC(=O)CCCCCCCCC(=O)OCCCC`, the Potency entry is “inactive”.
With `CN/C(=C\[N+](=O)[O-])NCCSCc1ccc(CN(C)C)o1`, the Potency result was “inactive”.
In the case of `CN(C)C=O`, the Potency entry is “inactive”.
For `NC(=O)OCC(COC(N)=O)c1ccccc1`, the Potency entry is “inactive”.
In the case of `CC(C)(C)CC(C)(C)c1ccc(O)c(-n2nc3ccccc3n2)c1`, the Potency result is “inactive”.
On to `O=C(O)CN(CC(=O)O)CC(=O)O`, for which the Potency entry was “inactive”.

(Values after PubChem BioAssay (Tox21).)
